Rows were chosen to be rich in hits. Some 21% of all compounds tested hit in one or more screens of this group.
MRP resist rev: reverses drug resistance mediated by MRP. H69AR cells + 2 uM doxorubicin, CellTiter-Glo, 72 h. differential viability (reversal), % at 10 µM. 0.04% of 85,000 active;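 active means viability drop by adding the cancer drug above about 55%, with treated viability meeting a 40% cutoff, limit read from the data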;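 further: viability without doxorubicin minus viability with 2 µM doxorubicin for each compound; larger differential means the compound sensitizes cells more to doxorubicin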
CYP2C9 act: CYP2C9 (human) activation. P11712. recombinant CYP2C9, luciferin-H conversion, luminescence; hits give high values; factor 1 = untreated enzyme, 0 = blocked. activation factor at 5 µM. 1.4% of 96,000 active. AID 1024;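 active means activation factor of 2 or more for CYP2C9 at a 5 µM dose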;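 further: 0 = sulfaphenazole-blocked wells and 1 = vehicle-only wells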
CYP2C19 activ: increases human CYP2C19 enzyme activity; P33261; recombinant CYP2C19, luciferin-H EGE luminescence; hits give high values; 0 = fully inhibited enzyme, 1 = untreated enzyme; AID 1025; activation factor at 5 µM; 96,000 tested, under 10 active;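 active means activation factor of at least 2 at 5 µM in the primary screen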;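 further: 0 = wells with 2.5 mM tranylcypromine and 1 = vehicle-only wells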
Target sequence (P33261 whole entry, looked up): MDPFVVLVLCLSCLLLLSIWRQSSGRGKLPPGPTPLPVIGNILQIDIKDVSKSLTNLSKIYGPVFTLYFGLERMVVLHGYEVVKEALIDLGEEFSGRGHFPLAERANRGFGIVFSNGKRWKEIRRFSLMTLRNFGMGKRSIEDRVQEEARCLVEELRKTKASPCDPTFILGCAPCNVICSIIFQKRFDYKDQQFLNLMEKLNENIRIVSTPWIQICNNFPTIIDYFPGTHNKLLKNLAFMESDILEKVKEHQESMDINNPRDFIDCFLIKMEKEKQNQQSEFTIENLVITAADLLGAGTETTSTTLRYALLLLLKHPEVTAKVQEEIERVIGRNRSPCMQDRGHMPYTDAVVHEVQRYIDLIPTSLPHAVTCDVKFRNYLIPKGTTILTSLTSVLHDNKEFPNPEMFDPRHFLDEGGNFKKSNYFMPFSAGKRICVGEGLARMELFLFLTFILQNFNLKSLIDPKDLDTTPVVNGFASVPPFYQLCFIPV
CYP2C19 inhib: blocks human cytochrome P450 2C19; P33261; CYP2C19 Supersomes, luciferin-H EGE luminescence, 30 min; inhibition, % at 5 µM; 21% of 96,000 active; AID 778;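 active means CYP2C19 inhibition above a set limit at 5 µM in the primary screen, cut at about 50% in these data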;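 further: plate controls were negative control wells for no effect and 2.5 mM tranylcypromine positive control for full effect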
MRP1 act: activators of MRP-1. H69AR cells + doxorubicin, viability rescue, CellTiter-Glo. viability increase, % at 10 µM. 0.61% of 140,000 active. AID 799;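 active means viability gain under doxorubicin at or above a set limit, the compound median plus 3 SD, cut at about 4.7% in these data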;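 further: MRP-1 overexpressing cells given doxorubicin 25 µM after compound pretreatment; 18-22 h compound pretreatment then 72 h with doxorubicin before readout; 0% = doxorubicin-only wells and 100% = vehicle-treated cells without doxorubicin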
CYP2C9 inhib: human CYP2C9 inhibition | P11712 | inhibition, % at 5 µM | AID 777 | CYP2C9 Supersomes, luciferin-H conversion, luminescence | 20% of 96,000 active;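 active means blocking of liver enzyme CYP2C9 beyond about 50% at 5 µM, limit read from the data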
An asterisk follows results filed as active; . = no result shown.

SMILES | MRP resist rev | CYP2C9 act | CYP2C19 activ | CYP2C19 inhib | MRP1 act | CYP2C9 inhib
CCc1nnc(NC(=O)CCC(=O)N2CCN(CCc3ccccc3)CC2)s1 | -4.0 | 1 | 1.1 | -5.9 | -1.1 | 0.4
CCOC(=O)c1ccccc1NC(=O)COc1cc(=O)n(CC)c2ccccc12 | -7.7 | 0.2 | 0.2 | 80.1* | -2.1 | 81.3*
CCc1nc(C#N)c(N2CCOCC2)o1 | . | . | . | . | 0.0 | .
COC(=O)c1cnn(-c2cc(Oc3cccc(C)c3)ncn2)c1N | . | 0.3 | 0.7 | 34.7 | -0.2 | 69.9*
Cn1c(NC(=O)c2ccccc2)c(-c2cccs2)c(=O)c2ccccc21 | 16.0 | 0.2 | 1.1 | -15.0 | -3.8 | 83.8*
O=C(c1ccc(=O)oc1)N1CCCc2ccccc21 | -2.5 | 0.8 | 0.9 | 5.4 | -2.4 | 17.3
CCOC(=O)CSc1nc2ccccc2c(=O)n1CCC(=O)NCCc1ccc(OC)c(OC)c1 | 10.3 | 0.3 | 0.4 | 60.1* | -4.2 | 65.2*
CCOc1ccccc1CNC(=O)c1nn(CC)cc1[N+](=O)[O-] | . | . | . | . | -1.9 | .
CC(=O)Nc1ccc(OCC(O)CN2C(C)(C)CC(O)CC2(C)C)cc1 (centres undefined) | . | . | . | . | 1.0 | .
O=C(CNC(=O)c1ccco1)OCc1ccc(C(=O)Oc2ccccc2)cc1 | -4.5 | 0.4 | 0.5 | 45.8 | -0.4 | 57.6*
COc1ccc(C(=O)N2CCCC(c3nc(-c4cccs4)no3)C2)cc1 (centres undefined) | . | 0.3 | 0.2 | 83.6* | -2.6 | 73.8*
COCCNc1oc(-c2ccc(C)cc2)nc1C#N | 18.4 | 0.1 | 0.1 | 85.5* | -0.1 | 86.2*
COC(=O)N1[C@H](C)C=C[C@]1(Cc1ccccc1)C(=O)O | . | . | . | . | -1.3 | .
O=C(CSc1nnc(SCc2ccc(Cl)cc2)s1)c1ccc2c(c1)OCO2 | . | . | . | . | -0.1 | .
CCCNC(=O)c1ccccc1NC(=O)c1ccc(CSc2ccccc2)cc1 | . | 0.2 | 0.3 | 74.5* | 0.8 | 79.0*
CN(Cc1nc2ccccc2n1C)S(=O)(=O)c1ccc(F)cc1 | 3.9 | 2.7* | 0.2 | 83.7* | -1.1 | -167.3
CCSc1nnc(NC(=O)C(NC(=O)c2ccc(Cl)cc2)C(C)C)s1 (centres undefined) | . | . | . | . | -0.1 | .
N#CC1=C(N)C(C#N)(C#N)[C@H](c2ccncc2)[C@H]2CC3(CC=C12)OCCO3 | . | 0.3 | 0.5 | 50.8* | -2.7 | 71.3*
O=C(COc1ccccc1)Nc1ccccc1N1CCN(c2ccccc2)CC1 | . | 0.4 | 0.8 | 20.8 | -1.6 | 55.8*
COc1ccc2c(c1)c(=O)oc1cc(OCC(=O)N3CCc4ccccc4C3)ccc12 | 21.3 | 0.4 | 0.6 | 40.2 | -4.3 | 61.4*
CCCOc1ccc(OCCSc2nnc(N)s2)cc1 | -3.2 | 0.9 | 0.9 | 10.7 | -3.1 | 14.8
CCc1ccccc1OCc1nnc(N)s1 | 1.9 | 1.3 | 0.6 | 35.4 | -2.4 | -25.8
Cc1ccc(OCC(=O)N2CCN(c3ccc([N+](=O)[O-])c(N4CCOCC4)c3)CC2)cc1 | . | 0.4 | 0.7 | 34.2 | 0.6 | 57.1*
O=C(c1cccs1)N1CCN(S(=O)(=O)Cc2ccccc2)CC1 | -6.9 | . | . | . | -4.2 | .
COC(=O)c1ccc(N2C(=O)CC(N3CCC(O)(c4ccc(Br)cc4)CC3)C2=O)cc1 (centres undefined) | 1.4 | 0.9 | 0.9 | 11.8 | -1.4 | 11.5
SMILES | MRP resist rev | CYP2C9 act | CYP2C19 activ | CYP2C19 inhib | MRP1 act | CYP2C9 inhib
CCCCNc1oc(-c2ccc(OC)cc2)nc1S(=O)(=O)c1ccccc1 | 6.5 | 0.8 | 0.5 | 54.5* | 6.2* | 17.8
CCOC(=O)C1=C(c2ccccc2)NC(=S)NC1C (centres undefined) | . | 0.9 | 0.5 | 52.5* | -2.8 | 7.8
Cc1cc(-c2nnc3sc(C4CCCCC4)nn23)n[nH]1 | 18.2 | 1 | 0.3 | 73.3* | -0.7 | 2.0
COc1ccc(Cn2nnnc2C(c2ccc(N(C)C)cc2)N2CCC(C)CC2)cc1 (centres undefined) | 4.5 | 0.5 | 0.4 | 57.5* | -3.9 | 52.5*
CCOC(=O)c1[nH]c2ccc(Br)cc2c1NC(=O)CCN1CCCC(C)C1 (centres undefined) | . | . | . | . | -3.0 | .
CCOC(=O)C(C(=O)OCC)C(C(=O)OCC)N1CCOCC1 (centres undefined) | 0.0 | 0.5 | 1 | -2.6 | -5.5 | 52.9*
Cn1ccnc1SCC(=O)Nc1ccc(Oc2ccccc2)cc1 | 10.8 | 0.3 | 0.1 | 88.2* | 0.8 | 71.4*
CCN1CCN(C(=S)c2ccc(OCC(=O)N3CCOCC3)cc2)CC1 | -6.0 | 1 | 0.9 | 5.7 | 1.1 | -1.3
O=C(COC(=O)c1ccc(S(=O)(=O)N2CCCC2)cc1)NCc1ccc(Cl)cc1 | . | 0.5 | 0.6 | 45.0 | -1.1 | 54.0*
c1cncc(-c2nc(N3CCOCC3)c3ccccc3n2)c1 | -1.3 | 0.3 | 0.7 | 33.2 | -1.9 | 66.0*
CC(=O)OCc1c(F)c(F)c(-n2nc(C)cc2C)c(F)c1F | 6.3 | 1.4 | 1.2 | -22.1 | -1.1 | -35.1
CC1(C)CC(=O)C2=C(C1)N(Cc1ccco1)C(=O)C2(NC(=O)c1ccc(Cl)cc1Cl)C(F)(F)F (centres undefined) | -9.0 | 0.9 | 0.2 | 82.9* | -1.8 | 7.1
O=C(COC(=O)c1ccccc1NCc1ccco1)Nc1ccc2c(c1)OCO2 | -9.1 | 0.6 | 1 | 0.3 | -4.7 | 41.1
CC(C)(C)c1ccc(C(=O)OCCNC(=O)c2c(Cl)nc3ccccn23)cc1 | 5.4 | 0.1 | 0.4 | 59.1* | -2.9 | 92.4*
O=C(N/N=C\c1ccc(-c2ccc([N+](=O)[O-])cc2)o1)C1COc2ccccc2O1 (centres undefined) | . | . | . | . | -0.7 | .
Nc1nnnn1/N=C/c1cccc(Oc2ccccc2)c1 | 6.6 | 0.9 | 0.4 | 56.0* | 0.5 | 8.2
O=c1c2nnn(Cc3ccccc3)c2ncn1C/C=C/c1ccccc1 | -7.7 | 0.9 | 0.9 | 8.8 | 2.7 | 11.3
Cc1ccc(OCCn2cc(C#N)c3ccccc32)cc1 | 0.2 | . | . | . | -1.0 | .
CCC(CC)c1nnc(NC(=O)CCCN2C(=O)c3ccccc3C2=O)s1 | -6.2 | 0.3 | 0.6 | 41.4 | -0.9 | 71.5*
O=C(CN1C(=O)c2cccc3cccc1c23)NCC1CCCO1 (centres undefined) | 4.3 | 3.5* | 1 | -0.2 | -3.1 | -252.8
CCCCc1nc(N2CCOCC2)c(C#N)c2c1COC(C)(C)C2 | . | 0.3 | 0.1 | 86.8* | 1.3 | 73.2*
O=C(NCc1cccnc1)C1COc2ccccc2O1 (centres undefined) | -30.4 | 1 | 0.7 | 32.1 | -2.8 | 3.0
Cc1c(C(=O)Nc2ccc(OCc3ccccc3)cc2)cccc1[N+](=O)[O-] | . | 1.6 | 1.1 | -14.1 | -3.4 | -57.7
O=C(CCSCCc1ccccn1)Nc1ccc(Cl)cn1 | 16.4 | 0.8 | 0.8 | 23.5 | -2.6 | 23.6
Cc1cc(C)nc(NC(=O)C(C)C)n1 | . | 0.8 | 1 | -0.8 | -1.8 | 15.5
CCc1nnc(NC(=O)c2ccc(COc3ccc(C)cc3)o2)s1 | 5.2 | 0.5 | 0.9 | 14.1 | 6.2* | 46.7
COc1cc2c(cc1OC)CN(Cc1cc(=O)oc3c(C)c(C)ccc13)CC2 | . | . | . | . | 3.6 | .
